# Several values for one entry are separate records, joined by “and”; a condition that tells them apart may be missing. Equal entries are not always repeated. Values without a mark were called inactive. Inconclusive results are not listed. A call without a number means that no potency is given here. Activity calls are given as the source filed them. Unless noted, calls come from the whole dose curve; as a rule, active = well fitted curve in the direction sought with a large enough effect in the repeat runs; inconclusive = weak or mixed curves; inactive = no such curve, though single readings can be large; an effect the other way counts as inactive or inconclusive.
# Legend:
# [1] = molecular target: Acetylcholinesterase (Homo sapiens) (UniProt P22303); test: Acetylcholinesterase (AChE) small molecule antagonists: enzyme-based qHTS assay (AID 1347397; calls by dose curve; note: nearly all actives have a fitted effect of over 55% in size; note: potency is the fitted concentration of half-maximal effect); details: Potency: AChE enzyme activity inhibition
# Sequence of Acetylcholinesterase (Homo sapiens) (P22303 whole entry, looked up): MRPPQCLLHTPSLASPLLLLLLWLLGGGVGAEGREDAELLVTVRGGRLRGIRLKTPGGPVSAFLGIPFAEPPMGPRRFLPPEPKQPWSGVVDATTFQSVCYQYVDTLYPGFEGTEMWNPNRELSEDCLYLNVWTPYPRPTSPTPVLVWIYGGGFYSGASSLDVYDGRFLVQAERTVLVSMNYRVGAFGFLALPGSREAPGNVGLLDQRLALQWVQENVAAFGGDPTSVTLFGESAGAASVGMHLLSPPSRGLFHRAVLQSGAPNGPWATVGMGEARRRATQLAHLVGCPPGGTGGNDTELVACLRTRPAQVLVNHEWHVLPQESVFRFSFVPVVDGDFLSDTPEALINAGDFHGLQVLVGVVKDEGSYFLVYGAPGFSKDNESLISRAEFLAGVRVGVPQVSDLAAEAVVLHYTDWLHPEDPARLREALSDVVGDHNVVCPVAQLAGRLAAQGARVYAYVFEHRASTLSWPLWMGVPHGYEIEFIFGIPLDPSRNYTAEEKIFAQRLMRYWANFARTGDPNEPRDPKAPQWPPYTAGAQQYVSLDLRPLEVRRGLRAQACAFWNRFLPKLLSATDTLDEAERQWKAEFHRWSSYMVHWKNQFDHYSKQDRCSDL
# In short: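 In this quantitative HTS, compounds from the Tox21 10K collection were preincubated 30 min at ambient temperature with recombinant human AChE dispensed at 50 mU/mL. Hydrolysis of acetylthiocholine was then followed for 10 min by DTNB colour development.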
# [2] = molecular target: Acetylcholinesterase (Homo sapiens) (UniProt P22303); test: Acetylcholinesterase (AChE) small molecule antagonists: fluorescence cell-based qHTS assay (AID 1347398; calls by dose curve; note: nearly all actives have a fitted effect of over 50% in size; note: potency is the fitted concentration of half-maximal effect); details: Potency: AChE activity
# In short: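 Cells (SH-SY5Y) attached overnight, were dosed with compound or DMSO vehicle for 30 min at 37 C, and then incubated 40 min at room temperature with acetylthiocholine and Thiolite Green; green fluorescence indexed AChE activity.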
# [3] = molecular target: Acetylcholinesterase (Homo sapiens) (UniProt P22303); test: Acetylcholinesterase (AChE) small molecule antagonists: enzyme-based qHTS assay with human liver microsomes (AID 1347399; calls by dose curve; note: nearly all actives have a fitted effect of over 60% in size); details: Potency: qHTS inhibition
# In short: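 Recombinant human AChE (50 mU/mL in the enzyme mix) and human liver microsomes (0.25 mg/mL final) were preincubated with compound and NADPH (0.25 mg/mL final) for 30 min at 37 C. Acetylthiocholine/DTNB was then added; thiocholine was read colorimetrically after 10 min at room temperature.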
# [4] = molecular target: Cytochrome P450 2C19 (Homo sapiens) (UniProt P33261); test: Cytochrome P450 Family 2 Subfamily C Member 19 (CYP2C19) small molecule antagonists: luciferase reporter qHTS assay (AID 1671197); note: nearly all actives have a fitted effect of over 65% in size; note: potency is the fitted concentration of half-maximal effect
# Sequence of Cytochrome P450 2C19 (Homo sapiens) (P33261 whole entry, looked up): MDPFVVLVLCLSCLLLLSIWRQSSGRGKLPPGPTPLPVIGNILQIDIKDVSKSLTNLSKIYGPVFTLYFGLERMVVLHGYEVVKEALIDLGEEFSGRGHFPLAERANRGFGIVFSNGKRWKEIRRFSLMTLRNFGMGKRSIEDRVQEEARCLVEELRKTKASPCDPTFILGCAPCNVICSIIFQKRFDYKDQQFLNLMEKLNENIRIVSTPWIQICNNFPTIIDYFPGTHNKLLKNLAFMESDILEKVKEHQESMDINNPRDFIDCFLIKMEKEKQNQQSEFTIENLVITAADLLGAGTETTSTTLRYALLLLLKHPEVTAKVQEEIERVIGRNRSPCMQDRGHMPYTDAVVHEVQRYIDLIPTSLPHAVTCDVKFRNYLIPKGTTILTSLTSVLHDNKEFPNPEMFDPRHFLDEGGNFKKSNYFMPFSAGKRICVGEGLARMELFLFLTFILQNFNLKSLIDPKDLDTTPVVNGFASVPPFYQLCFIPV
# In short: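 P450-Glo CYP2C19 screening system; proluciferin substrate; DMSO compound stocks; 10 min RT preincubation; NADPH regeneration, 1 h at 37C; luciferin detection reagent, 20 min RT; luminescence as RLU.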
# [5] = molecular target: Cytochrome P450 2C9 (Homo sapiens) (UniProt P11712); test: Cytochrome P450 Family 2 Subfamily C Member 9 (CYP2C9) small molecule antagonists: luciferase reporter qHTS assay (AID 1671198); note: nearly all actives have a fitted effect of over 50% in size; note: potency is the fitted concentration of half-maximal effect
# Sequence of Cytochrome P450 2C9 (Homo sapiens) (P11712 whole entry, looked up): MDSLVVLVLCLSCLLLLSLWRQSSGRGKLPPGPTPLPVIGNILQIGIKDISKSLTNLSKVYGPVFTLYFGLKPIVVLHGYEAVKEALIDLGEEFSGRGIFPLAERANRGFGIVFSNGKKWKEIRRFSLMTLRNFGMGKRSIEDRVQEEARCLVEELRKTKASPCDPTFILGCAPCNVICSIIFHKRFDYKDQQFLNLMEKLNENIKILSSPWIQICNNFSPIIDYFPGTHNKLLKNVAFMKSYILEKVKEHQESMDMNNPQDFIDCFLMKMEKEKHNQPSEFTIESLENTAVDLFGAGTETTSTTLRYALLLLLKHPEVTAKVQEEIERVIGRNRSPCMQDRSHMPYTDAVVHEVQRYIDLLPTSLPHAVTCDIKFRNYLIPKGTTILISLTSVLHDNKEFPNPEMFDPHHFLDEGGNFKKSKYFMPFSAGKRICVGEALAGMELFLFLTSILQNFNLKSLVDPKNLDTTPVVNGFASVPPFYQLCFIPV
# In short: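 P450-Glo proluciferin substrate with CYP2C9 enzyme; 10 min RT preincubation, then NADPH regeneration 1 h at 37C; luciferin detection reagent 20 min RT, luminescence in relative luminescence units.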
# [6] = molecular target: Cytochrome P450 1A2 (Homo sapiens) (UniProt P05177); test: Cytochrome P450 Family 1 Subfamily A Member 2 (CYP1A2) small molecule antagonists: luciferase reporter qHTS assay (AID 1671199); note: nearly all actives have a fitted effect of over 50% in size; note: potency is the fitted concentration of half-maximal effect
# Sequence of Cytochrome P450 1A2 (Homo sapiens) (P05177 whole entry, looked up): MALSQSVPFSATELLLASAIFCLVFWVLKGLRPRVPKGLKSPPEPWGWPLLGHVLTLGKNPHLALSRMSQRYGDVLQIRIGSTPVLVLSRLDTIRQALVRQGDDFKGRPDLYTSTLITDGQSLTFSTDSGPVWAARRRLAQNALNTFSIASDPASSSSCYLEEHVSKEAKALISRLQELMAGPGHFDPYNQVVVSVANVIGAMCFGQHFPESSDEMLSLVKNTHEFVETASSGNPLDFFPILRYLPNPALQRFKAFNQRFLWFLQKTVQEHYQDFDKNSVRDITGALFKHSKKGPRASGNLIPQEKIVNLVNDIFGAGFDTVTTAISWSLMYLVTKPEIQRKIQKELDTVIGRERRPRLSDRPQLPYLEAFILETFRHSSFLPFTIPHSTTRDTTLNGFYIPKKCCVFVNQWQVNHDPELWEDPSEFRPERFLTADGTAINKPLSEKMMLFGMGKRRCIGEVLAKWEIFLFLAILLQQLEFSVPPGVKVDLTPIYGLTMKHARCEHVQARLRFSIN
# In short: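 Luminescence readout (relative luminescence units) after luciferin detection reagent, 20 min RT. Preceded by 1 h room-temperature CYP1A2 reaction with NADPH regeneration solution following 10 min compound preincubation with enzyme and proluciferin substrate. Furafylline positive control.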
# [7] = molecular target: Voltage-gated inwardly rectifying potassium channel KCNH2 (Homo sapiens) (UniProt Q12809); test: Human Ether-a-go-go-Related Gene (hERG) channel small molecule antagonists: fluorescence cell-based qHTS assay (AID 1671200); note: nearly all actives have a fitted effect of over 50% in size; note: potency is the fitted concentration of half-maximal effect
# Sequence of Voltage-gated inwardly rectifying potassium channel KCNH2 (Homo sapiens) (Q12809 whole entry, looked up): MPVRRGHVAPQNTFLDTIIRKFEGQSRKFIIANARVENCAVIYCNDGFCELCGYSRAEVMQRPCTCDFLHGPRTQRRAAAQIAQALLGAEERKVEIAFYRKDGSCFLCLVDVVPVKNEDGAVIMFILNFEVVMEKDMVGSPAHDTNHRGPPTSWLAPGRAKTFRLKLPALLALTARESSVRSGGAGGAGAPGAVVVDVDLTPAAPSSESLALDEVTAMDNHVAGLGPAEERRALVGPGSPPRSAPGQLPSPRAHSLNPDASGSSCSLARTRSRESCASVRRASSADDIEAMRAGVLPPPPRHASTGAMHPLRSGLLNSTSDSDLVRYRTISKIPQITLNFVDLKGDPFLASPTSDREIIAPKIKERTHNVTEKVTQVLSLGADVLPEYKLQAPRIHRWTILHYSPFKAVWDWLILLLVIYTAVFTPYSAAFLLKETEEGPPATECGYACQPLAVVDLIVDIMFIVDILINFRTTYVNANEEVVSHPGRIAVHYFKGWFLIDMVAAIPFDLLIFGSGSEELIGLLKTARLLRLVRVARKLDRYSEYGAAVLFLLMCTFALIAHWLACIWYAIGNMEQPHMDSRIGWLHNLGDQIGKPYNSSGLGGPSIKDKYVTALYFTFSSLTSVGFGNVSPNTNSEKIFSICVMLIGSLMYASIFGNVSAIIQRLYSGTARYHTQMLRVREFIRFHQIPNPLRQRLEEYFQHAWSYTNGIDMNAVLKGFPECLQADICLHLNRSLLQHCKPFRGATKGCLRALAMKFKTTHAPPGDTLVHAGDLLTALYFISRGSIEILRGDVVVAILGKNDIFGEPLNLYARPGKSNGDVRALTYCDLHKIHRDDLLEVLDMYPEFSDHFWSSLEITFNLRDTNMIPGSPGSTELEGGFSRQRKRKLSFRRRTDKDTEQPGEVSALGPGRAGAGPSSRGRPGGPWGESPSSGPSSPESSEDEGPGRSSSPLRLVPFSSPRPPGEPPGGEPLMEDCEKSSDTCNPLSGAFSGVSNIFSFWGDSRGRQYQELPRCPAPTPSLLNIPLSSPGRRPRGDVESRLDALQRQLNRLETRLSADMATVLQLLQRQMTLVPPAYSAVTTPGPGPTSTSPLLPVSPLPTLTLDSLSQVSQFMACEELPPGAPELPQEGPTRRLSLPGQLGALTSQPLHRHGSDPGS
# In short: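 Read-out: thallium influx as a surrogate for potassium, tracked as fluorescence (480 nm ex/540 nm em) every second for 2 min after Stimulus Buffer addition in dye-loaded hERG-U2OS cells.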
# [8] = molecular target: Cytochrome P450 3A4 (Homo sapiens) (UniProt P08684); test: Cytochrome P450 Family 3 Subfamily A Member 4 (CYP3A4) small molecule antagonists: luciferase reporter qHTS assay (AID 1671201); note: nearly all actives have a fitted effect of over 50% in size; note: potency is the fitted concentration of half-maximal effect
# Sequence of Cytochrome P450 3A4 (Homo sapiens) (P08684 whole entry, looked up): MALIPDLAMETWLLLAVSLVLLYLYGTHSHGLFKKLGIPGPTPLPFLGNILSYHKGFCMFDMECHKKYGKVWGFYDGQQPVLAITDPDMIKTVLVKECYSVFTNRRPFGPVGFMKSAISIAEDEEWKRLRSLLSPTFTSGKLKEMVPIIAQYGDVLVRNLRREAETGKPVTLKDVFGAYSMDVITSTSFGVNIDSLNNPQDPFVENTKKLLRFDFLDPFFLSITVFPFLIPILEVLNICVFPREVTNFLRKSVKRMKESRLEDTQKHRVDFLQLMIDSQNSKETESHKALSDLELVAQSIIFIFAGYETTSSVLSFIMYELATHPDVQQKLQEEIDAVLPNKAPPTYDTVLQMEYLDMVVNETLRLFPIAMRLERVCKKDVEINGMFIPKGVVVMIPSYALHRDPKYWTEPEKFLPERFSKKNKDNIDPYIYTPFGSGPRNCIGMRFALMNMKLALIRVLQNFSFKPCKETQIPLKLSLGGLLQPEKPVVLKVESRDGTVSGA
# In short: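 Luminescent readout (RLU) proportional to CYP3A4 activity, from luciferin generated off a proluciferin substrate. Enzyme–substrate mix plus compound 10 min at room temp, NADPH regeneration 1 h, detection reagent 20 min.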
# [9] = molecular target: Cytochrome P450 2D6 (Homo sapiens) (UniProt P10635); test: Cytochrome P450 Family 2 Subfamily D Member 6 (CYP2D6) small molecule antagonists: luciferase reporter qHTS assay (AID 1671196); note: nearly all actives have a fitted effect of over 50% in size; note: potency is the fitted concentration of half-maximal effect
# Sequence of Cytochrome P450 2D6 (Homo sapiens) (P10635 whole entry, looked up): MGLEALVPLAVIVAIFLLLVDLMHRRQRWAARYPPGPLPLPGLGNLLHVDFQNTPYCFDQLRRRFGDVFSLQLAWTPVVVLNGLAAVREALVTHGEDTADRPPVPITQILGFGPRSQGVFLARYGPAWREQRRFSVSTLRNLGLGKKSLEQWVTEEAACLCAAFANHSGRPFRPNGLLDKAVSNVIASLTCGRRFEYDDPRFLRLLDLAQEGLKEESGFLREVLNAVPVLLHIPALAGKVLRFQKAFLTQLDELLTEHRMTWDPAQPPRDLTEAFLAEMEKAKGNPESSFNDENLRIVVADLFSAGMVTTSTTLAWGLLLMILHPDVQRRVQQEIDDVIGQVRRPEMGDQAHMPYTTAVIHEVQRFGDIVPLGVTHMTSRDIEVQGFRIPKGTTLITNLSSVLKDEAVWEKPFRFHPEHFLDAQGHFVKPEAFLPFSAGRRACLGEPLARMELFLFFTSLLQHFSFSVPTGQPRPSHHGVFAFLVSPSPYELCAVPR
# In short: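 Luminogenic proluciferin substrate, CYP2D6 enzyme; 10 min RT preincubation with compound, NADPH regeneration system added, 1 h RT. Stop/detection reagent, 20 min RT, luminescence read (RLU). Signal proportional to CYP activity.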
Compound,Potency [1],Potency [2],Potency [3],Potency [4],Potency [5],Potency [6],Potency [7],Potency [8],Potency [9]
Cc1cc(C(C)(C)c2cc(C)c(O)c(C)c2)cc(C)c1O,inactive,inactive,inactive,1.22 µM (active),3.07 µM (active),38.6 µM (active),inactive,2.73 µM (active),
COS(=O)(=O)c1ccc(C)cc1,inactive,inactive,inactive,inactive,inactive,inactive,inactive,inactive,
S=C(SSC(=S)N1CCCCC1)N1CCCCC1,inactive,38.9 µM (active),inactive,6.92 µM (active),6.92 µM (active),,inactive,,
C=CC(=O)N(C)C,inactive,inactive,inactive,inactive,inactive,inactive,inactive,inactive,
O=[N+]([O-])c1c2ccccc2cc2ccccc12,inactive,inactive,inactive,11.1 µM (active),11.1 µM (active),0.3 µM (active),inactive,,
BrC(Br)C(Br)(Br)Br,inactive,inactive,inactive,40.2 µM (active),31.9 µM (active),31.9 µM (active),,inactive,
CC(=O)c1ccc(-c2ccccc2)cc1,inactive,inactive,inactive,31.7 µM (active),15.9 µM (active),5.03 µM (active),inactive,inactive,
COP(=O)(CCC(=O)NCO)OC,inactive,inactive,inactive,inactive,inactive,inactive,inactive,inactive,
Oc1ccc(C(c2ccc(O)cc2)(C(F)(F)F)C(F)(F)F)cc1,inactive,inactive,inactive,5 µM (active) and 2.83 µM (active),3.16 µM (active) and 2 µM (active),inactive,43.4 µM (active),35.4 µM (active) and 35.6 µM (active),
N#C/C=C/C#N,inactive,inactive,inactive,18.7 µM (active),37.3 µM (active),29.6 µM (active),inactive,37.3 µM (active),
CCN(CC)C(=S)[S-].CCN(CC)C(=S)[S-].[Zn+2],inactive,inactive,inactive,49.8 µM (active),15.8 µM (active),inactive,8.63 µM (active),,
CC(Cc1ccc(C(C)(C)C)cc1)CN1C[C@@H](C)O[C@@H](C)C1 (stereo partly drawn),inactive,inactive,inactive,31.7 µM (active),35.6 µM (active),39.9 µM (active),12.3 µM (active),22.4 µM (active),
c1ccc2cc3c(cc2c1)-c1cccc2cccc-3c12,inactive,inactive,inactive,inactive,inactive,0.197 µM (active),inactive,inactive,
c1ccc(Nc2ccc3ccccc3c2)cc1,inactive,inactive,inactive,7.06 µM (active) and 5.64 µM (active),35.4 µM (active) and 31.7 µM (active),3.54 µM (active) and 3.56 µM (active),inactive,22.3 µM (active) and 35.6 µM (active),
CC(=[OH+])/C=C(/C)[O-].CC(=[OH+])/C=C(\C)[O-].CC(=[OH+])/C=C(\C)[O-].[Al],inactive,inactive,inactive,inactive,inactive,inactive,inactive,inactive,
Oc1c(Cl)c(Cl)cc(Cl)c1Cl,inactive,inactive,inactive,inactive,21.8 µM (active),69.1 µM (active),inactive,inactive,
CC(C)[C@H](C(=O)OC(C#N)c1cccc(Oc2ccccc2)c1)c1ccc(OC(F)F)cc1 (stereo partly drawn),inactive,inactive,inactive,17.8 µM (active),3.99 µM (active),inactive,inactive,,
N#Cc1c(-c2ccc(Cl)cc2)[nH]c(C(F)(F)F)c1Br,inactive,inactive,inactive,39.9 µM (active),11.2 µM (active),0.317 µM (active),,inactive,
CC(C)(C)c1ccc(CSc2cnn(C(C)(C)C)c(=O)c2Cl)cc1,inactive,inactive,inactive,7.96 µM (active),6.33 µM (active),25.2 µM (active),,inactive,
CC(=O)Nc1ccc2c(c1)Cc1ccccc1-2,inactive,inactive,inactive,18.1 µM (active),25.6 µM (active),3.22 µM (active),inactive,64.3 µM (active),
NC(=O)c1ccc(N)nc1,inactive,inactive,inactive,inactive,inactive,inactive,inactive,inactive,
Nc1ccc([N+](=O)[O-])cc1Cl,inactive,inactive,inactive,inactive,inactive,25.2 µM (active),inactive,inactive,
CC(C)CCCCCOC(=O)c1ccccc1C(=O)OCCCCCC(C)C,inactive,inactive,inactive,39.5 µM (active),12.5 µM (active),35.2 µM (active),inactive,2.79 µM (active),

Compound,Potency [1],Potency [2],Potency [3],Potency [4],Potency [5],Potency [6],Potency [7],Potency [8],Potency [9]
Nc1ccc(Cl)cc1C(=O)c1ccccc1,inactive,inactive,inactive,15.9 µM (active),39.9 µM (active),15.9 µM (active),,,
CC(O)C#N (stereo not drawn),inactive,inactive,inactive,inactive,inactive,inactive,inactive,inactive,
NC(=O)CCl,inactive,inactive,inactive,inactive,inactive,inactive,inactive,inactive,
CCCCCCCCCCCCCC[P+](CCCCCC)(CCCCCC)CCCCCC (tested in a mixture with another compound),20 µM (active),71 µM (active),inactive,20 µM (active),22.5 µM (active),22.5 µM (active),0.692 µM (active),5.03 µM (active),
CC(C)(C)c1cc([N+](=O)[O-])cc(C(C)(C)C)c1O,inactive,inactive,inactive,31.7 µM (active),12.6 µM (active),31.7 µM (active),,inactive,
OC(Cc1ccccc1Cl)(Cn1cncn1)C1(Cl)CC1 (stereo not drawn),inactive,inactive,inactive,1.26 µM (active),2 µM (active),0.796 µM (active),inactive,0.2 µM (active),
CCCCN(CCCC)C(=S)[S-].CCCCN(CCCC)C(=S)[S-].[Zn+2],inactive,inactive,inactive,79.6 µM (active),20 µM (active),,inactive,28.3 µM (active),
Oc1cccc(-c2ccccc2)c1,inactive,inactive,inactive,35.6 µM (active),,17.8 µM (active),inactive,,
CC(C)C1CCC(Cc2ccc(Cl)cc2)C1(O)Cn1cncn1 (stereo not drawn),inactive,inactive,,0.353 µM (active),0.789 µM (active),31.4 µM (active),34.3 µM (active),0.0498 µM (active),22.2 µM (active)
C[C@]12CC[C@@H]3c4ccc(OC(=O)N(CCCl)CCCl)cc4CC[C@H]3[C@@H]1CC[C@@H]2O,inactive,inactive,,inactive,inactive,inactive,inactive,inactive,inactive
Oc1ccc(C2(c3ccc(O)cc3)CCCCC2)cc1,inactive,inactive,inactive,37.8 µM (active),33.7 µM (active),,,23.9 µM (active),
CC(Cl)CN(C)C (stereo not drawn),inactive,inactive,,inactive,inactive,inactive,inactive,inactive,inactive
ClC(Cl)=C(Cl)Cl,inactive,inactive,inactive,inactive,inactive,,inactive,inactive,
CCN(CC)c1c([N+](=O)[O-])cc(C(F)(F)F)c(N)c1[N+](=O)[O-],inactive,inactive,inactive,20 µM (active),,0.356 µM (active),inactive,,
Clc1ccc(-c2ccccc2)cc1,inactive,inactive,inactive,,inactive,39.9 µM (active),inactive,inactive,
Nc1ccccc1C(=O)Oc1ccc2ccccc2c1,inactive,inactive,inactive,,20 µM (active),14.2 µM (active),,inactive,
CCOC(=O)OC1=C(c2cc(C)ccc2C)C(=O)NC12CCC(OC)CC2 (stereo not drawn),inactive,inactive,inactive,,,44.8 µM (active),inactive,1.12 µM (active),
O=[N+]([O-])c1cc(C(F)(F)F)c(Cl)c([N+](=O)[O-])c1Cl,inactive,inactive,inactive,,12.6 µM (active),11.2 µM (active),27.5 µM (active),56.4 µM (active),
ClCc1ccccc1CCl,inactive,inactive,inactive,,inactive,,inactive,inactive,
C=CC(=O)OCCCCOC(=O)C=C,inactive,inactive,inactive,,,35.6 µM (active),inactive,inactive,
COc1ccc(OC)c(CC(C)N)c1 (stereo not drawn),inactive,inactive,,inactive,inactive,inactive,inactive,inactive,7.62 µM (active)
CCS(=O)(=O)c1cccnc1S(=O)(=O)NC(=O)Nc1nc(OC)cc(OC)n1,inactive,inactive,inactive,,71 µM (active),,inactive,,

# From PubChem BioAssay (Tox21)
